For 68 compounds, inhibition results are on record in PubChem BioAssay AID602252 (Broad Institute, 2012).

Screen size: about 300,000 compounds; about 2,700 (0.9%) were called active. Shown is part of a subset that was picked to be rich in actives. Unmarked numbers belong to inactive results.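 Rule for the calls: active = mean inhibition of at least 30% with at least half of replicates also reaching 30%; inconclusive = no clear call, values can overlap the other calls; inactive = the rest.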

For orientation: inhibition means the relative decrease from the control value, in per cent.

This experiment addresses Golgi-associated PDZ and coiled-coil motif-containing protein (Homo sapiens) (UniProt Q9HD26). Put plainly: blockade of CAL PDZ-reporter peptide interaction – biochemical, fluorescence polarization, untagged CAL PDZ, HTS, primary screen (AID 602252).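 Note: 0% = DMSO neutral control and 100% = excess unlabeled competitor peptide PRC23.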 The conditions noted are these: purified CAL PDZ, TMR-peptide fluorescence polarization, 1 h; at 24.9 µM; active compounds read high. For orientation: Fluorescence polarisation rises when a labelled molecule tumbles more slowly, as on binding a larger partner.
Take `O=C(NCCCc1ccccc1)C1CCC(=O)N(CCc2ccc(Cl)cc2)C1` (stereo not drawn): the inhibition is -3.25%. As for `COc1cc(OC)cc(C(=O)NCC(=O)N2CCCCCCC2)c1`, the inhibition was 59.5% (active).

With `NS(=O)(=O)c1ccc(CNC(=O)c2cccc(S(=O)(=O)N3CCc4ccccc43)c2)cc1`, the inhibition is -0.134%. For `COc1ccc(C)cc1NC(=O)Nc1ccccc1SC`, the inhibition was -2.98%. As to `COC(=O)[C@]1(Cc2ccccc2)N[C@H](CN(C)S(=O)(=O)c2ccc(OC(F)(F)F)cc2)[C@@H]2C(=O)N(Cc3ccccc3)C(=O)[C@@H]21`, the inhibition was -5.9%. Then `Cc1nn(-c2ncccn2)c2c1C(=O)CC(C)(C)C2Br` (stereo not drawn), with 0.781%; and `COC(=O)c1ccc(NC(=S)Nc2cccc(C)n2)cc1`, with 52.8% (active). Turning to `O=C(CN1C(=O)NC2(CCCCCC2)C1=O)Nc1ccc([N+](=O)[O-])cc1`, the inhibition was -4.3%. As for `O=c1oc2ccccc2c(=O)c2ccccc12`, the inhibition is 39.9% (active). As to `COc1ccc(Nc2ncnc3ccc(Br)cc23)c(OC)c1`, the inhibition is -10.3%. As for `C=CCC[C@H](Cc1ccc(F)cc1)C(=O)OC[C@@H](Cc1c[nH]c2ccccc12)NC(=O)[C@H](CC=C)CC(=O)N[C@H](CO)Cc1ccccc1`, the inhibition is -1.97%. Turning to `CCCNC(=O)CCc1c(C)nc2c(c(C)nn2-c2ccccc2)c1C`, the inhibition is -0.965%. On to `CC(NCCO)C(=O)C12CC3CC(CC(C3)C1)C2` (stereo not drawn), for which the inhibition is 4.83%.

On to `CCN1CCN(CCNC(=O)c2ccc(/C=C3/Sc4ccccc4N(Cc4cccc(C)c4)C3=O)cc2)CC1`, for which the inhibition is -8.21%. In the case of `COc1ccc(S(=O)(=O)N2CCc3ccccc32)cc1C(=O)Nc1cc(S(C)(=O)=O)ccc1Cl`, the inhibition was -5.31%. `CS(=O)(=O)N(CC(=O)Nc1ccc(F)cc1)C1CCCCC1`: the inhibition was -14.6%. With `COc1cc(C(=O)OCC(=O)NC23CC4CC(CC(C4)C2)C3)cc(OC)c1OC`, the inhibition was -3.34%. Then `O=C(Cn1cnc2c(cnn2-c2ccccc2)c1=O)NCc1ccccc1`, with 2.18%; and `COC(=O)c1ccc(NC(=O)Nc2ccc(C)cc2)cc1`, with -0.88%; and `CCOC(=O)C1CCCN(C(=O)C2CCN(S(=O)(=O)c3ccc(Cl)c(C(F)(F)F)c3)CC2)C1` (stereo not drawn), with -2.17%.

For `CCn1c(SCC(=O)Nc2ccc(S(=O)(=O)Nc3onc(C)c3C)cc2)nnc1-c1ccccc1`, the inhibition is 30.7% (active). Turning to `CCN1CCN(CCNC(=O)c2ccc3c(c2)NC(=O)/C(=C\c2ccc(OC)c(OC)c2)S3)CC1`, the inhibition is 55.5% (active).

On to `O=C1c2ccccc2C(=O)C1C(=O)C1CC1`, for which the inhibition is -5.16%. Take `O=C(Nc1cccc(S(=O)(=O)N2CCCCC2)c1)c1cncc(Br)c1`: the inhibition was 0.772%. For the compound `COc1ccccc1NC(=O)COC(=O)CNC(=O)C1CCCCC1`, the inhibition was -1.86%.

With `CCc1ccc(CN(C)C(C)C(=O)Nc2ccc(S(=O)(=O)N3CCCC3)cc2)cc1` (stereo not drawn), the inhibition is 2.24%.

On to `COc1cccc(/C=C2\SC(=N)N(c3ccc(F)cc3)C2=O)c1`, for which the inhibition is 161% (active).

Turning to `COc1ccccc1NC(=O)Nc1nnc(Cc2ccc(F)cc2)s1`, the inhibition was 54% (active).

Consider `NS(=O)(=O)c1ccc(CCNC(=O)c2ccc(Cl)c(S(=O)(=O)N3CCCCCC3)c2)cc1`, for which the inhibition was -16.5%. As to `Cn1c(=O)c(C(=O)Nc2ncccn2)c(O)c2ccccc21`, the inhibition was 35% (active). Consider `O=[N+]([O-])c1ccc(COc2ccccc2CN2CCOCC2)cc1`, for which the inhibition was 0.702%. For the compound `O=C(Cc1cccs1)N/N=C/c1ccc(OCc2ccccc2)cc1`, the inhibition was -1.99%. Consider `COc1cccc(NC(=O)c2ccccc2N(Cc2ccccc2)S(C)(=O)=O)c1`, for which the inhibition was 44.6% (active).

For `CC(C)NC(=O)Nc1cccc2c1O[C@@H](CN(C)S(=O)(=O)c1ccc(F)cc1)[C@@H](C)CN([C@H](C)CO)C2=O`, the inhibition is -0.185%.

In the case of `CC(C)N(C(=O)[C@H]1C[C@H](CC(=O)NCCC2=CCCCC2)C(=O)N2CCc3c([nH]c4cc(CCC(=O)N(C)C)ccc34)[C@]12C)C(C)C`, the inhibition was -1.76%.

As to `O=C(Oc1ccccc1Cl)c1ccc(N2CCOCC2)c([N+](=O)[O-])c1`, the inhibition was -0.07%. Regarding `CN(C)S(=O)(=O)c1cccc(NC(=O)COc2ccc3ccccc3c2)c1`, the inhibition was -3.42%. Turning to `CCCNC(=O)c1c(Cl)cnn1-c1ccc(C)cc1`, the inhibition is 4.34%. For `COc1cccc(C=CC(=O)C=CC=Cc2ccccc2)c1`, the inhibition was 0.692%.

As to `CN(c1ccc(C(=O)N2CCc3ccccc3C2)cc1)S(C)(=O)=O`, the inhibition was 3.47%. Consider `CN(Cc1ccccc1)C(=O)c1ccc(COc2ccccc2)cc1`, for which the inhibition was -2.72%.

Consider `COc1ccccc1C(=O)CSc1cccc[n+]1[O-]`, for which the inhibition was 1.87%. Then `Cc1nn(C)c(Oc2ccccc2)c1[N+](=O)[O-]`, with -1.91%; and `O=C(COC(=O)c1ccccn1)NNC(=O)c1ccc(Br)cc1`, with -0.344%.

Take `COc1cc2c(cc1OC)C1C(=O)c3cc(OS(C)(=O)=O)c(OC)cc3C1N(C)C2=O` (stereo not drawn): the inhibition is -1.26%. Consider `CC(C)(C)C(=O)Nc1cccc(-c2ccc[nH]2)n1`, for which the inhibition was -1.63%. As for `COc1cc(C(=O)OCc2cc(=O)n3ccsc3n2)ccc1OC(C)C`, the inhibition was -4.78%.

`Cc1ccccc1NC(=O)NC1(C(=O)N2CCCC2)CCCCC1`: the inhibition is -0.684%.

For `COc1ccccc1C(=O)Nc1ccc(C)c(S(=O)(=O)N2CCCCC2)c1`, the inhibition was -7.43%. Take `Cc1cccc(OC(=O)c2sc3ncn(C)c(=O)c3c2C)c1`: the inhibition is -1.6%.

Regarding `O=C(/C=C/c1c(F)cccc1Cl)Nc1nn[nH]n1`, the inhibition was 133% (active). Then `O=C(COc1ccc(/C=N/NC(=O)c2ccc(O)cc2)cc1)Nc1ccc([N+](=O)[O-])cc1`, with -1.35%. For the compound `O=C1/C(=C\c2ccc([N+](=O)[O-])cc2)CS(=O)(=O)C/C1=C/c1ccc([N+](=O)[O-])cc1`, the inhibition was -4.54%. `CC(C)(C)Nc1c(N)c(=O)oc2ccccc12`: the inhibition was 3.5%. As to `Fc1ccc(NC(=S)N2CCc3[nH]c4ccccc4c3C2)cc1`, the inhibition is 0.223%.

As for `CC1=NN(c2ccc(Cl)c(C(=O)O)c2)C(=O)/C1=C/c1ccc(-c2ccccc2[N+](=O)[O-])o1`, the inhibition was 64% (active). Then `C(#CCN1CCOCC1)CCCN1CCOCC1`, with -3.29%; and `CCN(CC)S(=O)(=O)c1ccc(Cl)c(C(=O)NCCN2CCOCC2)c1`, with 34.1% (active); and `Cc1ccc(OCC(=O)Nc2cccc3c2CCCC3)cc1C`, with 1.05%. On to `C[C@H](CO)N1C[C@H](C)[C@@H](CN(C)Cc2ccc(-c3ccccc3)cc2)Oc2ccc(NC(=O)Cn3cnnn3)cc2C1=O`, for which the inhibition was -3.86%.

As for `O=C(CNC(=O)c1ccccc1F)c1ccc(Br)cc1`, the inhibition was 57.3% (active). Turning to `COc1ccc(-c2oc3ncn(Cc4ccco4)c(=N)c3c2-c2ccc(OC)cc2)cc1`, the inhibition was 36.1% (active).

Regarding `O=C(C[C@H]1C[C@H](C(=O)N2CCOCC2)[C@@]2(CCC3CCCC3)c3[nH]c4ccc(Cl)cc4c3CCN2C1=O)NCc1ccco1`, the inhibition is 4.95%.

On to `O=C(OCC(=O)N1CCN(c2ccccc2)CC1)c1ccc([N+](=O)[O-])s1`, for which the inhibition is 4.92%.

With `CCN(CC(=O)NCCCN1CCOCC1)S(=O)(=O)c1cc(Cl)ccc1Cl`, the inhibition was 6.12%. On to `COc1ccc(CNCCCNCc2ccc(OC)c(OC)c2)cc1OC`, for which the inhibition was 2.4%. With `CCOc1ccc(S(=O)(=O)Nc2nc3cc(OC)ccc3s2)cc1`, the inhibition is 1.2%. Turning to `COc1cc(/C=C2/C(=O)ON=C2C)ccc1OCc1ccccc1F`, the inhibition was -3.18%.
